For experiment [1], the target named is Estrogen receptor beta (Homo sapiens) (UniProt Q92731). The experiment in a line: qHTS assay to identify small molecule agonists of the estrogen receptor beta (ER-beta) signaling pathway (AID 1259377; active = well fitted activation curve with a large enough effect in the signal ratio in the repeat runs, not every such curve was filed as active; the % refers to the signal ratio). A digest of the protocol: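 Agonist mode cell assay in GripTite HEK293T cells expressing an ER-beta fusion that drives beta-lactamase from an Upstream Activator Sequence; 16 hr compound exposure at 37C, then 2 h LiveBLAzer B/G FRET substrate at room temperature, fluorescence read-out.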
Estrogen receptor beta (Homo sapiens), sequence (Q92731 whole entry, looked up, the tested form may be a part): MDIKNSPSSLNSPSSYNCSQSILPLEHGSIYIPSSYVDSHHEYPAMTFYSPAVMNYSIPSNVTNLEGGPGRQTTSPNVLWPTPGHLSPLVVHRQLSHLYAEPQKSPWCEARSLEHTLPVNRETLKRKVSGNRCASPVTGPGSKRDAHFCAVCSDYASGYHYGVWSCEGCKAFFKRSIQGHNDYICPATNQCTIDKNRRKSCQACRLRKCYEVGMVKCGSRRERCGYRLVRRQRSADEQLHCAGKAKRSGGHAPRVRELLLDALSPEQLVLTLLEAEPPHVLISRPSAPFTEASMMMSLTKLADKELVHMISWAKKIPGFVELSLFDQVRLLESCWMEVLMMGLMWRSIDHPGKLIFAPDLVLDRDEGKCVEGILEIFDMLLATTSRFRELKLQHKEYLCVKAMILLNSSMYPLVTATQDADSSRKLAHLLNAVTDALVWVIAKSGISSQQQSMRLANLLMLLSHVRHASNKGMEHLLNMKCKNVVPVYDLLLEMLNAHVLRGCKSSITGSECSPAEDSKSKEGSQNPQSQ
In general terms: Quantitative high-throughput screening tests each substance at several concentrations.

The nature of experiment [2]: qHTS assay to identify small molecule agonists of the androgen receptor (AR) signaling pathway in the presence of an antagonist - cell viability counter screen (AID 1259379).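 Also: MDA-kb2 human breast cancer cells carrying an MMTV luciferase reporter; series mostly up to about 92 µM; nearly all actives have a fitted effect of over 25% in size.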 A digest of the protocol: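 In MDA-kb2 cells (human breast carcinoma, MMTV-luciferase), compounds at 15 concentrations plus 3.0uM nilutamide; 16 hr, 37C, 0% CO2; CellTiter-Fluor fluorescence read for viability.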

Experiment [3] is described as follows: qHTS assay to identify small molecule agonists of the estrogen receptor beta (ER-beta) signaling pathway - cell viability counter screen (AID 1259380). Also: nearly all actives have a fitted effect of over 30% in size. In short, it runs like this:
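Viability of ER-beta-UAS-bla HEK293T cells was determined by CellTiter-Glo luminescence following 16 hr treatment with test compounds at 37C.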

Experiment [4] in a line: qHTS assay to identify small molecule antagonists of the estrogen receptor beta (ER-beta) signaling pathway - cell viability counter screen (AID 1259382). Also: series mostly up to about 92 µM; nearly all actives have a fitted effect of over 55% in size. In short, it runs like this: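 Tox21 10K library tested in qHTS format on ER-beta-bla HEK293T cells stimulated with 1nM E2; 16 hr treatment at 37C. Same-well CellTiter-Glo luminescence served as the cell viability measure.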

The nature of experiment [5]: qHTS assay to identify small molecule agonists or antagonists of the thyroid stimulating hormone receptor (TSHR) signaling pathway - wild type cell line counter screen (AID 1259384; calls by dose curve). In short, it runs like this: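 Wild-type Hek293 cells, 800/well, 18 h at 37C, then compound with Ro20-1724 for 30 min RT. cAMP by HTRF (cAMP-d2/anti-cAMP cryptate), 1 h RT, fluorescence read. 15 concentrations, triplicates.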

The target of experiment [6] is Thyrotropin receptor (Homo sapiens) (UniProt P16473). Briefly: qHTS assay to identify small molecule antagonists of the thyroid stimulating hormone receptor (TSHR) signaling pathway (AID 1259385; calls by dose curve; also: nearly all actives have a fitted effect of over 20% in size). A digest of the protocol: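 TSHR-HEK293 cells (800/well) plated 18 h, then compounds with Ro20-1724 and TSH at 1.5 ng/mL final, 30 min at room temperature. cAMP quantified by HTRF (cAMP-d2/anti-cAMP-cryptate, 1 h); 15 concentrations in triplicate.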
Thyrotropin receptor (Homo sapiens), sequence (P16473 whole entry, looked up): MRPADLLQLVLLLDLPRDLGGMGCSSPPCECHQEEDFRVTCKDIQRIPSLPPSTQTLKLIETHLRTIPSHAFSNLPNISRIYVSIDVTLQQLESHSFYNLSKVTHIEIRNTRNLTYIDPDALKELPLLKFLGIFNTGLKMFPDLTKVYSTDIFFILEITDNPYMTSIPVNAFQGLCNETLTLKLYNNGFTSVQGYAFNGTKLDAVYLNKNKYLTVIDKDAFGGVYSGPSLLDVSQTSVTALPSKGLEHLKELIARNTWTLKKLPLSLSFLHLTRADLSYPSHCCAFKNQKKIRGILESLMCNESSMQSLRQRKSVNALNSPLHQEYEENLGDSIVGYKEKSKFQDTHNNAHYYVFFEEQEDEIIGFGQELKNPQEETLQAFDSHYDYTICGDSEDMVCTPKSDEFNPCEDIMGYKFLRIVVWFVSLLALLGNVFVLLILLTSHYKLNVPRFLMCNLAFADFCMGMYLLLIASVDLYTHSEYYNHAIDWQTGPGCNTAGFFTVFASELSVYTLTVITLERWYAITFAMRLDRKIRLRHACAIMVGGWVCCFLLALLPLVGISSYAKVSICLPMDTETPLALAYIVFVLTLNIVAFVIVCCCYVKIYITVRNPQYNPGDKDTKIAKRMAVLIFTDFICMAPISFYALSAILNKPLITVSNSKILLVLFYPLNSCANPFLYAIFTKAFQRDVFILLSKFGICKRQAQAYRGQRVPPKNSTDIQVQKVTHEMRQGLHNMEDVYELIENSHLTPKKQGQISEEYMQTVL

Experiment [7] is described as follows: qHTS assay to identify small molecule agonists of the estrogen receptor alpha (ER-alpha) signaling pathway in the presence of an antagonist - cell viability counter screen (AID 1259386).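 Also: series mostly up to about 92 µM; cells exposed to compounds for 22 h at 37 °C before the viability read; nearly all actives have a fitted effect of over 30% in size.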 In short, it runs like this:
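Fluorescent CellTiter-Fluor viability signal from VM7Luc4E2 cells, with the reagent added during the final hour of a 22hr compound exposure at 37C in the presence of 10.0nM ICI-182,780.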

The nature of experiment [8]: qHTS assay to identify small molecule antagonists of the progesterone receptor (PR) signaling pathway - cell viability counter screen (AID 1346798). Also: series mostly up to about 92 µM; nearly all actives have a fitted effect of over 50% in size. In short, it runs like this:
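Counter screen for cytotoxicity: viability of PR-UAS-bla HEK293T cells was measured with CellTiter-Glo luminescence following 16 hr compound exposure in the presence of R5020.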

Experiment [9] in a line: qHTS assay to identify small molecule agonists of the progesterone receptor (PR) signaling pathway - cell viability counter screen (AID 1346799; calls by dose curve; also: nearly all actives have a fitted effect of over 45% in size; also: potency is read from the fitted curve at half-maximal effect). In short, it runs like this: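 Cells (PR-UAS-bla HEK293T) are plated at 3,000/well in 2% charcoal-stripped FBS medium, rested 6 hr, dosed and incubated 16 hr at 37C. CellTiter-Glo is then added and luminescence measured after 30 min at room temperature.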

Experiment [10] in a line: qHTS assay to identify small molecule antagonists of the TGF-beta/Smad signaling pathway - cell viability counter screen (AID 1346824). Also: nearly all actives have a fitted effect of over 50% in size. In short, it runs like this: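 SBE-bla HEK 293T cells, incubated overnight, then compound plus 0.25 ng/mL TGF-beta1 (stock added) for 5 hr at 37 C. Viability was read in the same wells by CellTiter-Glo luminescence after 30 min at room temperature.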

The nature of experiment [11]: qHTS assay to identify small molecule agonists of the TGF-beta/Smad signaling pathway - cell viability counter screen (AID 1346829). Also: top concentration of the series differs between compounds; nearly all actives have a fitted effect of over 45% in size. In short, it runs like this:
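Compound-treated SBE-bla HEK 293T cells (5 hr, 37 C) were assessed for viability with CellTiter-Glo in parallel with the reporter read.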

Experiment [12] can be described thus: qHTS assay to identify small molecule agonists of the TGF-beta/Smad signaling pathway (AID 1346859; active = well fitted activation curve with a large enough effect in the signal ratio in the repeat runs, not every such curve was filed as active; the % refers to the signal ratio; also: series mostly up to about 77 µM). In short, it runs like this:
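Reporter line: HEK 293T with stably integrated SBE-controlled beta-lactamase. Compound exposure lasts 5 hr at 37 C and 5% CO2; substrate loading follows for 2 hr at room temperature, with emission read at 460 and 530 nm.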

For experiment [13], the target named is Thyrotropin-releasing hormone receptor (Homo sapiens) (UniProt P34981). The experiment in a line: qHTS assay to identify small molecule antagonists of the thyrotropin-releasing hormone receptor (TRHR) signaling pathway (AID 1346877; active = well fitted inhibition curve with a large enough effect in the repeat runs, not every such curve was filed as active; also: series mostly up to about 51 µM). In short, it runs like this: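 In this cell-based calcium flux format, HEK293 cells expressing TRHR received test compound for 5 min before the agonist TRH (1 nM final). Dye loading lasted 2 h at 37 °C.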
Thyrotropin-releasing hormone receptor (Homo sapiens), sequence (P34981 whole entry, looked up): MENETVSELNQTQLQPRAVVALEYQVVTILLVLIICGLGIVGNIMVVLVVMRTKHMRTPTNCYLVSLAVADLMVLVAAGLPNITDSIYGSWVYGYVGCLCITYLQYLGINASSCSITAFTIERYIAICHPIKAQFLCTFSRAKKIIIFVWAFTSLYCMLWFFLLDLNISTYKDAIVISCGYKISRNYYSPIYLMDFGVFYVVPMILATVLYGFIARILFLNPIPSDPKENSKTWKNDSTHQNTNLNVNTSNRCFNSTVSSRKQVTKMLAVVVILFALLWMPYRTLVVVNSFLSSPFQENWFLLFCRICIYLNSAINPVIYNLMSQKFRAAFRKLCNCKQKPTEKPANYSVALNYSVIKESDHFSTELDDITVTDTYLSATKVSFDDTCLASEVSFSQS

Experiment [14] shares this target. The experiment in a line: qHTS assay to identify small molecule agonists of the thyrotropin-releasing hormone receptor (TRHR) signaling pathway (AID 1346891; calls by dose curve; also: series mostly up to about 58 µM). In short, it runs like this: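 Cells: TRHR-Hek293, seeded and incubated 18 h. Dye loading: 2 h at 37 °C. Compound added from DMSO stock by pin tool. Read-out: kinetic calcium fluorescence over 3 min.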
The nature of experiment [15]: Human pregnane X receptor (PXR) small molecule agonists, qHTS cell viability counter screen (AID 1346977). Also: nearly all actives have a fitted effect of over 50% in size. In short, it runs like this: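 Cytotoxicity counter screen run in the same wells as the PXR luciferase assay, using PXR-Luc HepG2 cells in charcoal-stripped serum medium. Viability: CellTiter-Fluor fluorescence after 24hr compound treatment.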
In experiment [16] the target is Androgen receptor (Homo sapiens) (UniProt P10275). The experiment in a line: qHTS assay to identify small molecule agonists of the androgen receptor (AR) signaling pathway in the presence of an antagonist (AID 1259381; calls by dose curve; also: nearly all actives have a fitted effect of over 15% in size). A digest of the protocol: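 Here, 15-concentration compound series were pin-transferred onto MDA-kb2 MMTV-luciferase cells already dosed with nilutamide (3.0uM final). After 16hr at 37C, ONE-Glo was added and luminescence read 30min later at room temperature.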
Androgen receptor (Homo sapiens), sequence (P10275 whole entry, looked up): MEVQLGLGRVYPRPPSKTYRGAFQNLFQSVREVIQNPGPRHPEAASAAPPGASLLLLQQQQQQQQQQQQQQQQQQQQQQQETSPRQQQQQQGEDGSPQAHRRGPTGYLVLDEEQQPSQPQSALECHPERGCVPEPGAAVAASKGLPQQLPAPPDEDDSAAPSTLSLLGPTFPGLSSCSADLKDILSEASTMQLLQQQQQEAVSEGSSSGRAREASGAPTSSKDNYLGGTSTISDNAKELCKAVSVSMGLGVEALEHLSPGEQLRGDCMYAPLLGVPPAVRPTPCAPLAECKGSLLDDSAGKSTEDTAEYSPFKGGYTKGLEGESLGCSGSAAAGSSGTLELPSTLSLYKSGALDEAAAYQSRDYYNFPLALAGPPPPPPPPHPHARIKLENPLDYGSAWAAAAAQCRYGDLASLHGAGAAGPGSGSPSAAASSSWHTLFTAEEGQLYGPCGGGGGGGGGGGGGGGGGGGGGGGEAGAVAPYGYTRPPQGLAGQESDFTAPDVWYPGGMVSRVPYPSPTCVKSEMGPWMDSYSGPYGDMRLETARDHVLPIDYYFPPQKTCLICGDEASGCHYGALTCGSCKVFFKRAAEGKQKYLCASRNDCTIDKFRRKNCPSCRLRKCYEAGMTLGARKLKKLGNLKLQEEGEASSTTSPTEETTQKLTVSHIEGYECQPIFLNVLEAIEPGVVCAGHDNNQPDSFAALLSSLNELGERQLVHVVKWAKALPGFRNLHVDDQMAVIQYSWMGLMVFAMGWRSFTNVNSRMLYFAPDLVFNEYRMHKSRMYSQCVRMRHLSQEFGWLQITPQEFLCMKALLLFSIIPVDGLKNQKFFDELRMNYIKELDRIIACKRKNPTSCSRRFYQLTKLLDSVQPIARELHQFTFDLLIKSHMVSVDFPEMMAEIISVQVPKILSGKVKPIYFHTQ

Experiment [17] addresses Progesterone receptor (Homo sapiens) (UniProt P06401). Briefly: qHTS assay to identify small molecule agonists of the progesterone receptor (PR) signaling pathway (AID 1346784; calls by dose curve; also: nearly all actives have a fitted effect of over 30% in size). A digest of the protocol: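 Cells (PR-UAS-bla HEK 293T, GripTite) were plated in assay medium containing 2% charcoal-stripped FBS and incubated 6 hr. Test compounds in DMSO were added for 16 hr at 37C. FRET substrate was then loaded for 2 hr at room temperature before fluorescence reading.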

The target is the same in experiment [18]. Briefly: qHTS assay to identify small molecule antagonists of the progesterone receptor (PR) signaling pathway (AID 1346795; active = well fitted inhibition curve with a large enough effect in the signal ratio in the repeat runs, not every such curve was filed as active; the % refers to the signal ratio; also: potency is read from the fitted curve at half-maximal effect). A digest of the protocol: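 Antagonist mode: compounds tested against 1 nM (final) promegestone stimulation in HEK293T cells expressing PR-UAS-bla reporter, 16 hr at 37C, 5% CO2; beta-lactamase activity detected via B/G FRET substrate after 2 hr at room temperature.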

For experiment [19], the target named is Estrogen receptor beta (Homo sapiens) (UniProt Q92731). Briefly: qHTS assay to identify small molecule antagonists of the estrogen receptor beta (ER-beta) signaling pathway (AID 1259378; active = well fitted inhibition curve with a large enough effect in the signal ratio in the repeat runs, not every such curve was filed as active; the % refers to the signal ratio). A digest of the protocol: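 ER-beta-UAS-bla HEK293T cells in 2% charcoal-stripped FBS medium treated with compound plus 1nM final 17-beta-estradiol for 16 hr at 37C. Beta-lactamase reporter read by FRET substrate fluorescence after 2 hours at room temperature.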

Inconclusive results are not listed. Active and inactive are the calls of the source. Unless noted, calls follow the shape of the dose curve; as a rule, active = well fitted curve in the direction sought with a large enough effect in the repeat runs; inconclusive = weak or mixed curves; inactive = no such curve, though single readings can be large; an effect the other way counts as inactive or inconclusive. Where a SMILES comes first, the peptide text is derived from it. [ ]: non-standard residue; d: D form. pGlu = O=C1CC[C@@H](C(=O)O)N1

Progesterone receptor (Homo sapiens), sequence (P06401 whole entry, looked up): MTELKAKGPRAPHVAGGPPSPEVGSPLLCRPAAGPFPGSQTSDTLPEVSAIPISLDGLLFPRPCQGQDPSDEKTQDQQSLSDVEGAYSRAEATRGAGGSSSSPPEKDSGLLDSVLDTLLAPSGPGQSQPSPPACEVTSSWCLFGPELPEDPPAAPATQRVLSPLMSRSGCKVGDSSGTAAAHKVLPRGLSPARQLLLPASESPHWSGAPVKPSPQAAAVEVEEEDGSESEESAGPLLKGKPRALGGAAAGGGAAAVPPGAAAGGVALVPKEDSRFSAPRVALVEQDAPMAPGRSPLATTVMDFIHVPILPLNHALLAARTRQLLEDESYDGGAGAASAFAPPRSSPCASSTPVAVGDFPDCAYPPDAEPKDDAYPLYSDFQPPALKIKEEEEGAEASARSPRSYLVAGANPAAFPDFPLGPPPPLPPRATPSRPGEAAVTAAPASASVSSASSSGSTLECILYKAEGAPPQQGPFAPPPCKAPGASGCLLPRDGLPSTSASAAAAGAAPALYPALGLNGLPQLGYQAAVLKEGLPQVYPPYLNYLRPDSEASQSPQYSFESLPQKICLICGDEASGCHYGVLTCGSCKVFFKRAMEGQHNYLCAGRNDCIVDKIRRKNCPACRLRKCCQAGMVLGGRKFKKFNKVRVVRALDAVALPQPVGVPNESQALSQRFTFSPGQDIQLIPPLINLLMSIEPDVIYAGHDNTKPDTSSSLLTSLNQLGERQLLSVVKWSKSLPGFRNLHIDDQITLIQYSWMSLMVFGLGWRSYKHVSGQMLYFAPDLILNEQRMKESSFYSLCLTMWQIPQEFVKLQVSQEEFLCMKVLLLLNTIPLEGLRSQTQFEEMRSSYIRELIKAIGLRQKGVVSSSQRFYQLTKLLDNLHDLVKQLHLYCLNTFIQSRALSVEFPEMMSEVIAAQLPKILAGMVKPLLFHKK

Regarding `CCOC(=O)CCC(=O)OCC`, the Potency result in [1], in experiment [2], in experiment [3], in [7], in experiment [8] and in experiment [9] was “inactive” throughout. Also, the Potency entry in experiment [14] and in [15] was “inactive” in each case. Moreover, the call in [4], in experiment [5], in experiment [6], in experiment [10], in experiment [11] and in [12] was inactive. Moreover, the result in experiment [13] was inactive.
As to `CC(=O)O[C@@]12CO[C@@H]1C[C@H](O)[C@@]1(C)C(=O)[C@H](O)C3=C(C)[C@@H](OC(=O)[C@H](O)[C@@H](NC(=O)OC(C)(C)C)c4ccccc4)C[C@@](O)([C@@H](OC(=O)c4ccccc4)[C@H]21)C3(C)C`, the Potency result in experiment [1], in [2], in experiment [3], in experiment [16], in experiment [7] and in [17] was “inactive” each time. In addition, the Potency entry in experiment [18] and in experiment [15] was “inactive” throughout. In addition, the result in [4], in experiment [10], in experiment [11] and in [12] was inactive.
For the compound `COC(=O)Nc1ccc(Cl)c(Cl)c1`, the Potency entry in [1], in experiment [2], in experiment [3], in [16], in experiment [17] and in experiment [8] was “inactive” throughout. The Potency entry in experiment [14] and in experiment [15] was “inactive” each time. Further, the call in experiment [4], in [5], in experiment [6], in [10], in [11] and in [12] was inactive. In [13], the outcome was inactive. In addition, the Potency in experiment [18] is 30.5 µM (active).
Turning to `CCN(C=O)CC`, the Potency entry in experiment [1], in [19], in experiment [2], in [14] and in experiment [15] was “inactive” throughout. The call in experiment [4], in experiment [5], in [6], in experiment [10], in experiment [11] and in experiment [12] was inactive. Moreover, the call in experiment [13] was inactive. In addition, the Potency in experiment [9] is 49.8 µM (active).
For the compound `CC[N+](CC)(CC)CCOc1cccc(OCC[N+](CC)(CC)CC)c1OCC[N+](CC)(CC)CC`, the Potency result in experiment [1], in experiment [2], in experiment [3], in experiment [16], in experiment [7] and in [17] was “inactive” each time. For the same compound, the Potency entry in experiment [18], in experiment [8], in experiment [9] and in experiment [15] was “inactive” in each case. Moreover, the call in experiment [4], in [5], in [6], in experiment [10], in experiment [11] and in [12] was inactive.
Turning to `COCCOCC(OC)OC`, the Potency result in experiment [1], in experiment [2], in [3], in [7], in experiment [17] and in experiment [18] was “inactive” each time. The Potency entry in experiment [8], in experiment [9], in experiment [14] and in experiment [15] was “inactive” each time. For the same compound, the result in [4], in experiment [5], in experiment [6], in experiment [10], in experiment [11] and in experiment [12] was inactive. Further, the compound was called inactive in experiment [13].
For the compound `CCNC(=O)[C@@H]1CCCN1C(=O)[C@H](CCCN=C(N)N)NC(=O)[C@H](CC(C)C)NC(=O)CNC(=O)[C@H](Cc1ccc(O)cc1)NC(=O)[C@H](CO)NC(=O)[C@H](Cc1c[nH]c2ccccc12)NC(=O)[C@H](Cc1cnc[nH]1)NC(=O)[C@@H]1CCC(=O)N1` ([pGlu]HWSYGLRP-NHEt), the Potency result in experiment [1], in [2], in experiment [3], in [7], in experiment [17] and in experiment [18] was “inactive” in each case. Further, the Potency entry in experiment [8], in experiment [9] and in experiment [15] was “inactive” throughout. The call in experiment [4], in experiment [5], in [6], in experiment [10], in [11] and in experiment [12] was inactive.
Take `CCCCCCC#CC(=O)OC`: the Potency entry in experiment [1], in experiment [19], in experiment [2], in [7], in [17] and in experiment [18] was “inactive” in each case. For the same compound, the Potency result in experiment [9], in experiment [14] and in experiment [15] was “inactive” throughout. Also, the call in experiment [4], in experiment [10], in experiment [11], in experiment [12] and in experiment [13] was inactive.
With `NC(=O)N1c2ccccc2CC(=O)c2ccccc21`, the Potency result in [1], in [19], in [2], in [7], in experiment [17] and in [8] was “inactive” in each case. The Potency result in experiment [9] and in [15] was “inactive” in each case. Besides, the outcome in experiment [4], in [5], in experiment [6], in [10], in experiment [11] and in experiment [12] was inactive.

(Values after PubChem BioAssay (Tox21).)
